Most compounds without a hit are left out; they make up all but 3.4% or so of the library.
TEAD-YAP inh – TEAD-YAP interaction inhibition, primary screen, TEAD-YAP interaction inhibitor project, luminescence, HEK-TIYL cells; TEAD-Gal4/YAP UAS-luciferase luminescence; 640,000 compounds, 1.4% hits; inhibition, % at 9.12 µM; AID 1259422, 2018; in the data active = inhibition above about 32%;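 also: 0% = median of test compound wells and 100% = reference inhibitor wells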
MITF primary – MITF inhibitors, primary screen, biochemical, AlphaScreen, human. Microphthalmia-associated transcription factor (Homo sapiens), O75030. AlphaScreen MITF homodimerization, bead proximity signal. inhibition, % at 2.6 µM. 650,000 compounds, 0.91% hits. AID 1259374, 2018; in the data active = inhibition above about 50%;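 also: 0% = vehicle wells with protein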
FBW7 act – FBW7 E3 ligase activators, primary screen, biochemical, AlphaScreen, human. AlphaScreen FBW7–phospho-cyclin E peptide binding, activator screen. normalized activity (activation), % at 26.1 µM. 650,000 compounds, 0.13% hits; in the data active = normalized activity above about 1.9%;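 also: purified mutant Fbw7 with reduced substrate affinity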
Target sequence (Q969H0 whole entry, looked up): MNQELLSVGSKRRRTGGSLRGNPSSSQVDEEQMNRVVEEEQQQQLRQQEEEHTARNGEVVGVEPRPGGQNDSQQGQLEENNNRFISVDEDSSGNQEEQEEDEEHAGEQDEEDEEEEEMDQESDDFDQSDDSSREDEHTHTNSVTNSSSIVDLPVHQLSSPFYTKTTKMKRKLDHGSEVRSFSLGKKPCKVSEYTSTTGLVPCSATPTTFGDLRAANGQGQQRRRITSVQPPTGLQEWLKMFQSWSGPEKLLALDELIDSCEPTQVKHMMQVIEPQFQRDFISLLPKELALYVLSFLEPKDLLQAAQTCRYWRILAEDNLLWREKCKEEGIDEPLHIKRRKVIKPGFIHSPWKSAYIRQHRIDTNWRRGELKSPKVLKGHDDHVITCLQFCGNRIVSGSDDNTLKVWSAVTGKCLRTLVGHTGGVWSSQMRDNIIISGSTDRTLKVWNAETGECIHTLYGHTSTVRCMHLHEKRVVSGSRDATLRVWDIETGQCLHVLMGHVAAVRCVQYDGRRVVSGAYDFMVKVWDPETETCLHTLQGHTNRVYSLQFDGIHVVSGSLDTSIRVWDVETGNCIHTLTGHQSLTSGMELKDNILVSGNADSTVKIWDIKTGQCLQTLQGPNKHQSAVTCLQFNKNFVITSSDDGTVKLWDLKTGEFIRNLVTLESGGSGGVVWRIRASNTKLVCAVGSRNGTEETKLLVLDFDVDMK
GPR151 activ – activators of human GPR151, primary screen, cell-based, PathHunter beta-arrestin, luminescence; AID 1508602, 2020; activation, % at 11.2 µM; G-protein coupled receptor 151 (Homo sapiens), Q8TDV0; PathHunter beta-arrestin GPR151 cells; 650,000 compounds, 1% hits; in the data active = activation above about 4.9%;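 also: 0% = median of compound wells and 100% = cells with positive control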
MITF inh conf – MITF inhibitors, retest of hits, confirmation, biochemical, AlphaScreen, triplicate; shares compounds with MITF primary; AlphaScreen MITF homodimerization, biotin/His-MITF beads; inhibition, % at 2.6 µM; 4,700 compounds, 16% hits;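 active = inhibition above a cutoff derived from the DMSO control wells, cut at about 28% in these data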;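 also: 0% = MITF dimer wells with DMSO only; inhibitors lower the bead chemiluminescence by keeping MITF from dimerizing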
AlphaScreen DR – AlphaScreen optical interference compounds, dose response, counter-screen, biochemical, HTS; IC50, µM; 480 compounds, 6% hits; shares compounds with MITF primary; AID 1259373, 2018; AlphaScreen optical interference counterscreen, cell-free; call rule not given here
AlphaScreen intf2 – AlphaScreen optical interference compounds, counter-screen for MITF inhibitor project, biochemical, triplicate | LysRS AlphaScreen counterscreen, signal interference | AID 1259376, 2018 | inhibition, % at 2.6 µM | shares compounds with MITF primary | 4,700 compounds, 7.6% hits;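 active = inhibition above a cutoff derived from the DMSO control wells, cut at about 30% in these data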
An asterisk follows results filed as active.

Results for COC(=O)C(C(=O)Nc1ccccc1C)C1CCCC1 (stereo not given) ?
TEAD-YAP inh: -6; MITF primary: 7; FBW7 act: 0; GPR151 activ: 0

Results for CC1CCCN(C(=O)C2CCN(Cc3cccc(Br)c3)CC2)C1 (stereo not given) ?
TEAD-YAP inh: 6; MITF primary: 62*; FBW7 act: 1; GPR151 activ: 0; MITF inh conf: -7; AlphaScreen intf2: -2

What do the screens show for `O=C(CNCc1ccccc1F)Nc1ccccc1N1CCOCC1`?
TEAD-YAP inh: -12; MITF primary: 74*; FBW7 act: 0; GPR151 activ: -1; MITF inh conf: 12; AlphaScreen intf2: 21

How did Cc1cc(N2CCOCC2)nc(NCc2ccccc2)n1 do in these assays?
TEAD-YAP inh: 7; MITF primary: 13; FBW7 act: 0; GPR151 activ: 1

What do the screens show for `Nc1c(-c2nc(-c3ccncc3)no2)nnn1-c1ccc(F)c(Cl)c1`?
TEAD-YAP inh: -7; MITF primary: -1; FBW7 act: 0; GPR151 activ: -1

What do the screens show for `O=c1[nH]nc2c3c4c(sc3ncn12)CCCC4`?
TEAD-YAP inh: 6; MITF primary: 5; FBW7 act: 1; GPR151 activ: 0

How did O=S(=O)(Cc1ccccc1)N1CCN(CC2CC3C=CC2C3)CC1 (stereo not given) do in these assays?
TEAD-YAP inh: 1; MITF primary: 37; FBW7 act: 0; GPR151 activ: 1

What do the screens show for `CCOc1cc(CN2CCN(Cc3ccccc3[N+](=O)[O-])CC2)ccc1OC`?
TEAD-YAP inh: -7; MITF primary: 71*; FBW7 act: 0; GPR151 activ: -1; MITF inh conf: -5; AlphaScreen intf2: 1

How did Fc1ccc(-n2ncc3c(SCc4ccccn4)ncnc32)cc1 do in these assays?
TEAD-YAP inh: -13; MITF primary: -8; FBW7 act: 0; GPR151 activ: -2

Results for C=CCOc1ccc2c3c(c(=O)oc2c1C)CCC3 ?
TEAD-YAP inh: -27; MITF primary: 54*; FBW7 act: 1; GPR151 activ: -2; MITF inh conf: 12; AlphaScreen intf2: 14

How did Nc1nc(SCC(=O)Nc2cccc(S(=O)(=O)N3CCCC3)c2)n[nH]1 do in these assays?
TEAD-YAP inh: -11; MITF primary: -2; FBW7 act: 0; GPR151 activ: 2

Results for NC(C(=O)N1CCC(Nc2ccc3[nH]ncc3c2)CC1)c1ccc(Cl)cc1 (stereo not given) ?
TEAD-YAP inh: -4; MITF primary: 74*; FBW7 act: 0; GPR151 activ: -1; MITF inh conf: 13; AlphaScreen intf2: 24

What do the screens show for `COc1ccc(CCNC(=O)C2CCN(Cc3nc4ccccc4[nH]3)CC2)cc1`?
TEAD-YAP inh: 0; MITF primary: 80*; FBW7 act: -1; GPR151 activ: 0; MITF inh conf: 6; AlphaScreen intf2: 14

What do the screens show for `Fc1ccc(-c2cc(NCCCn3ccnc3)nc(-c3ccccn3)n2)cc1`?
TEAD-YAP inh: 5; MITF primary: 56*; FBW7 act: -1; GPR151 activ: -1; MITF inh conf: 24; AlphaScreen intf2: 62*

What do the screens show for `COc1ccc(/C=C2\C(=O)N(c3ccc4ccccc4c3)N=C2C)cc1OC`?
TEAD-YAP inh: -5; MITF primary: 9; FBW7 act: 0; GPR151 activ: -1

What do the screens show for `COc1ccc(C2C(C#N)=C(N)Oc3c2c(C)nn3-c2ccccc2)cc1OC` (stereo not given)?
TEAD-YAP inh: -2; MITF primary: 1; FBW7 act: 0; GPR151 activ: 1

Results for CCN1CCN(CC(=O)c2ccco2)CC1 ?
TEAD-YAP inh: -2; MITF primary: 70*; FBW7 act: 0; GPR151 activ: -1; MITF inh conf: 15; AlphaScreen intf2: 16

What do the screens show for `N#Cc1ccc(CSCC(=O)NN=C2CCCC2)cc1`?
TEAD-YAP inh: 0; MITF primary: 51*; FBW7 act: 0; GPR151 activ: 1; MITF inh conf: -9; AlphaScreen intf2: -1

Results for COCCn1c(=S)[nH]c2cc(C(=O)NCc3ccc(C)cc3)ccc2c1=O ?
TEAD-YAP inh: -5; MITF primary: 62*; FBW7 act: 0; GPR151 activ: 0; MITF inh conf: 1; AlphaScreen intf2: 8

What do the screens show for `c1cc(-c2cc(NCCCn3ccnc3)nc(-c3ccncc3)n2)ccn1`?
TEAD-YAP inh: -16; MITF primary: 72*; FBW7 act: -1; GPR151 activ: 1; MITF inh conf: 34*; AlphaScreen intf2: 42*

Results for COc1ccc(CN2CCN(Cc3ccccc3F)CC2)cc1OC ?
TEAD-YAP inh: -6; MITF primary: 79*; FBW7 act: 1; GPR151 activ: -2; MITF inh conf: 8; AlphaScreen intf2: 6

How did O=C(Cn1nc2ccccc2n1)N/N=C/c1ccccc1F do in these assays?
TEAD-YAP inh: 2; MITF primary: 54*; FBW7 act: 0; GPR151 activ: 0; MITF inh conf: 16; AlphaScreen intf2: -7

Results for CCCCOC(=O)c1ccc(NC(=O)CCCC)cc1 ?
TEAD-YAP inh: -4; MITF primary: 1; FBW7 act: 0; GPR151 activ: 1

What do the screens show for `c1ccc(CC2(c3ccccc3)CCNC2)cc1` (stereo not given)?
TEAD-YAP inh: -5; MITF primary: 56*; FBW7 act: 0; GPR151 activ: 0; MITF inh conf: -1; AlphaScreen intf2: -1

What do the screens show for `COc1cccc(C(=O)N2CCN(Cc3cccc4ccccc34)CC2)c1`?
TEAD-YAP inh: 1; MITF primary: 33; FBW7 act: 0; GPR151 activ: 1

How did Cc1nn(C)c(C)c1-c1ncc(C(N)=O)s1 do in these assays?
TEAD-YAP inh: 5; MITF primary: -3; FBW7 act: 0; GPR151 activ: -1

Results for C=CCN1CCC(N2CCC(O)(c3cccc(C(F)(F)F)c3)CC2)CCC1=O (stereo not given) ?
TEAD-YAP inh: 0; MITF primary: -6; FBW7 act: 0; GPR151 activ: -1

What do the screens show for `Cn1nnnc1SCC(=O)Nc1ccccc1N1CCOCC1`?
TEAD-YAP inh: 3; MITF primary: 63*; FBW7 act: 0; GPR151 activ: 0; MITF inh conf: 4; AlphaScreen intf2: 11

How did COc1ccc2c(c1)C(C)CC(C)(C)N2C(=O)CNCc1ccco1 (stereo not given) do in these assays?
TEAD-YAP inh: -5; MITF primary: 57*; FBW7 act: 0; GPR151 activ: 0; MITF inh conf: 12; AlphaScreen intf2: 10
